Source: PubChem (National Center for Advancing Translational Sciences (NCATS))
ALDH1A1 block: qHTS Assay for Inhibitors of Aldehyde Dehydrogenase 1 (ALDH1A1) | Purified ALDH1A1, NADH fluorescence, propionaldehyde substrate | Potency, µM (top dose mostly 75.3 µM), for inactives: top-dose activity, negative = inhibition, actives largely listed as inhibitors | Aldehyde dehydrogenase 1A1 (Homo sapiens), P00352 | 220,000 compounds, 7.3% hits; active = well fitted inhibition curve with a large enough effect, not every such curve was filed as active; inconclusive = small, poorly fitted or top-dose-only effect, or another doubt; inactive = no such curve, though single readings can be large or run the other way;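 note: potency is the fitted concentration of half-maximal effect; plate controls were no enzyme wells and a reference inhibitor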
HPGD inh: qHTS Assay for Inhibitors of HPGD (15-Hydroxyprostaglandin Dehydrogenase). 15-hydroxyprostaglandin dehydrogenase [NAD(+)] (Homo sapiens), P15428. purified HPGD, NADH fluorescence kinetic, PGE2 substrate. Potency, µM, for inactives: at the top dose activity change, negative = inhibition, actives largely listed as inhibitors. 150,000 compounds, 4.3% hits. AID 894, 2007; active = well fitted inhibition curve with a large enough effect, not every such curve was filed as active; inconclusive = small, poorly fitted or top-dose-only effect, or another doubt; inactive = no such curve, though single readings can be large or run the other way; note: potency is the fitted concentration of half-maximal effect; % is set by controls: 0 for no effect and ±100 for the full control effect
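NADH formation kinetics: reaction with 30 uM PGE2 and 1 mM NAD+ (final), 20 nM enzyme, Tris-HCl pH 8 with Tween 20, after 15 min compound preincubation at room temperature. Fluorescence change, last versus first of five reads.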
CBFb RUNX1 block: qHTS Assay for Compounds Blocking the Interaction Between CBF-beta and RUNX1 for the Treatment of Acute Myeloid Leukemia; 230,000 tested, under 10 active; Potency, µM (doses to about 59.8 µM), for inactives: at the highest dose activity, negative = inhibition, hits mostly inhibitors; Runt-related transcription factor 1 (Homo sapiens) + Core-binding factor subunit beta …; AlphaScreen CBFb-His/RUNX1-biotin binding, biochemical; note: % of control where 0% means no effect
Target sequence (Q01196 whole entry, looked up): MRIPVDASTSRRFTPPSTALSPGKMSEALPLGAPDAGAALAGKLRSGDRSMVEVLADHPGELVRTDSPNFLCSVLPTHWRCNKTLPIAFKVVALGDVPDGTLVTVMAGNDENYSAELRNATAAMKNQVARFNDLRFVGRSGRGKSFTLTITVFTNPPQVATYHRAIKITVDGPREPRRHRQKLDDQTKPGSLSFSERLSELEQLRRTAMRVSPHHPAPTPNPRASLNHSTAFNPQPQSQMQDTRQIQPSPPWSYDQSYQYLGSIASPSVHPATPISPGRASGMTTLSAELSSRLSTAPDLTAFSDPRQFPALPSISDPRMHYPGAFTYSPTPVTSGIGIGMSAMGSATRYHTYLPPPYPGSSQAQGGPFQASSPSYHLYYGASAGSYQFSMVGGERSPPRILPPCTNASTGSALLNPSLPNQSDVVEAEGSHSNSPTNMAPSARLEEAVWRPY
Target sequence (Q13951 whole entry, looked up): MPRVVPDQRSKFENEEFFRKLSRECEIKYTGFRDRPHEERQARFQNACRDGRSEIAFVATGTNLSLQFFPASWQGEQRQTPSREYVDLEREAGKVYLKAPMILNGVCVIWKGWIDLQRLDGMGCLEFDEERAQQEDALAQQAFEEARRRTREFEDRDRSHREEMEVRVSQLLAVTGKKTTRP
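Compounds were screened at multiple concentrations against a preformed CBF-beta(His)/RUNX1(biotin) complex (30 nM of each) for 15 min at room temperature, followed by 90 min with nickel and streptavidin beads and AlphaScreen reading.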
HttQ103 aggreg: qHTS Multiplex Assay to Identify Dual Action Probes in a Cell Model of Huntington: Aggregate Formation (GFP) | PC12 HttQ103-GFP aggregates, Acumen cytometry, 40 h | Potency, µM (top dose mostly 46.1 µM), for the others: top-dose activity change, negative = inhibition, usual class: inhibitors | 220,000 compounds, 1.1% hits | AID 1688, 2009; note: potency is the fitted concentration of half-maximal effect; % is set by controls: 0 for no effect and ±100 for the full control effect; nearly all actives have a fitted effect of over 60% in size
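Huntingtin Q103 exon 1–GFP aggregates in induced PC12 cells (100 nM tebufenozide) were quantified by cytometry from lysates, with compounds dosed in titration.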
HTT cytoprotect: qHTS Multiplex Assay to Identify Dual Action Probes in a Cell Model of Huntington: Cytoprotection (ATP). PC12 HTT-Q103 induced, cytoprotection, ATP luminescence, 40 h. 230,000 compounds, 0.14% hits. AID 1471, 2008. Potency, µM (highest dose often 56.4 µM), inactives show cytoprotection (ATP increase), most hits filed as activators; note: potency is the fitted concentration of half-maximal effect; % of control where 0% means no effect; nearly all actives have a fitted effect of over 45% in size
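Cells were plated at 1500 per well in phenol red-free DMEM with 5% equine and 5% calf serum. Tebufenozide (100 nM final) and compounds were added, then ATPlite reagent, and luminescence was read.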
PNC assembly inh: High Content Assay for Compounds that inhibit the Assembly of the Perinucleolar Compartment; AID 2417, 2010; PC3M PTB-GFP, PNC prevalence imaging, 16 h; stronger effect = lower value; activity change (PNC), negative = inhibition, % at 10 µM; 140,000 compounds, 3.1% hits;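 active = readout at or below -70, meaning at least 70% loss of cells showing the perinucleolar compartment, a nuclear body marking cancer cells; inconclusive = readout between -30 and a set limit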;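 note: plate controls were DMSO wells for no effect and camptothecin positive control wells for full effect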
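PC3M cells stably expressing PTB-GFP, 750–1000 cells/well, treated 16 h at 37 °C with compound (23 nl of library stock), in duplicate. After paraformaldehyde fixation and Hoechst stain, imaged at 20x; PNC prevalence scored by image analysis.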
The depositor's hits bear a star; ? = inconclusive; . = no result given; [ ] = remark or other dose. Rows were chosen to be rich in hits. Some 11% of all compounds tested hit in one or more screens of this group. Unless noted, calls come from the whole dose curve; as a rule, active = well fitted curve in the direction sought with a large enough effect; inconclusive = small, poorly fitted or top-dose-only effect, or another doubt; inactive = no such curve, though single readings can be large; an effect the other way counts as inactive or inconclusive.

SMILES	ALDH1A1 block	HPGD inh	CBFb RUNX1 block	HttQ103 aggreg	HTT cytoprotect	PNC assembly inh
CSc1ccccc1NC(=O)CN(C)CC(=O)NCc1ccccc1	0.2µM*	.	?	2%	3%[10 µM]	.
Fc1ccc(NC(=S)Nc2cc(-c3ccccc3)[nH]n2)cc1Cl	1.4µM*	.	2%	4%[9.22 µM]	-36%	.
O=C(NCc1ccccc1)c1nc2c(nnn2Cc2cccc(Cl)c2)c(=O)[nH]1	15%	2.5µM*	4%	-31%	-12%[1.9 µM]	-28
Cc1ccc(C2=NN(Cc3nnc(-c4ccccc4)o3)C(=O)SC2)cc1	-8%	11µM*	-1%	-10%	32%[10 µM]	8
CC(=O)C1C(c2cn(-c3ccccc3)nc2-c2cccs2)NC(=O)NC1(O)C(F)(F)F (stereo not drawn)	22µM*	-14%	1%	9%	-8%	1
COc1ccc(Nc2oc(COc3ccccc3OC)nc2C#N)cc1	2%	14µM*	-15%	?	.	72
O=C(Cn1cnc2c(nnn2Cc2ccc(Cl)cc2)c1=O)NCc1ccco1	?	16µM*	8%	-8%	3%[10 µM]	112
Cc1cc([N+](=O)[O-])cnc1N1CCOCC1	-3%	-3%	2%	7%	.	-114*
COc1ccc(C2c3cc(OC)c(OC)cc3Cc3c4cc(OC)c(OC)cc4cc[n+]32)cc1OC (stereo not drawn)	-2%	-10%	-9%	.	-87%	.
C[C@@]12CCC(=O)C=C1CC[C@H]1[C@@H]2[C@@H](O)C[C@]2(C)[C@@H]1CC[C@@]2(O)C(=O)CO	.	.	.	.	-5%[10 µM]	.
Oc1oc(-c2ccccc2)nc1C=Nc1ccccc1	?	-22%	-9%	17%	-30%	10
O=C1C[C@H]2[C@H](CO)[C@@H](OC(=O)c3ccc(-c4ccccc4)cc3)C[C@H]2O1	.	.	6%	-20%[9.22 µM]	-21%[10 µM]	.
Cc1cc(OCC(=O)NCC(C)C)cc(C)c1Br	?	14µM*	-1%	-22%	-21%	14
COc1ccc(C(=O)/C=C/c2cc(OC)c(O)c(OC)c2)c(F)c1	?	14µM*	-16%	-3%	0%[10 µM]	4
COc1ccccc1NCC(=O)N/N=C/C=C/c1ccccc1	14µM*	-16%	0%	20%	-5%[10 µM]	42
CCC(CC)c1nnc(NC(=O)CN2C(=O)c3ccccc3C2=O)s1	-4%	.	-4%	19%	-27%	.
Cc1cc(C)c(C#N)c(SCC(=O)Nc2ccccc2C)n1	-1%	.	-3%	-10%[9.22 µM]	-5%[10 µM]	.
O=S(=O)(CCN1C=CC(C(F)(F)F)=NCC1)c1ccc(F)cc1	?	.	4%	-15%[9.22 µM]	8%[10 µM]	.
O=C(c1ccc(Cl)cc1)C1CCCN(Cc2cnn(-c3ccccc3)c2)C1 (stereo not drawn)	1%	.	0%	9%[9.22 µM]	5%[10 µM]	.
O=C(c1ccc(Br)o1)N1CCN(C/C=C/c2ccccc2)CC1	1%	-1%	-3%	4%	5%	18
O=C(N/N=C/c1sc2ccccc2c1O)c1ccccc1	?	-6%	.	3.2µM*	-79%[10 µM]	?
CS(=O)(=O)N1CCN(c2ccc([N+](=O)[O-])cc2F)CC1	3.2µM*	.	24%	21%	6%	.
CCOC(=O)c1nnn(-c2nonc2N)c1-c1ccc(OCC)cc1	-14%	4%	8%	8%	21%[10 µM]	-12
Cc1noc(C)c1-c1nc(NCc2ccccc2)c2ccccc2n1	?	.	.	.	-93%	.
COC(=O)[C@@]1(Cc2ccccc2)[C@H]2c3cc(C(=O)N4CCCC4)n(Cc4ccc(OC)c(OC)c4)c3C[C@H]2CN1C(=O)c1ccccc1	-4%	-4%	-24%	.	2%	.
SMILES	ALDH1A1 block	HPGD inh	CBFb RUNX1 block	HttQ103 aggreg	HTT cytoprotect	PNC assembly inh
S=C(NCc1cccnc1)NCc1cccnc1	17%	.	-2%	-3%	-28%	.
CCCCC(=O)Nc1cccc(NC(=O)c2cccnc2Cl)c1	.	.	0%	-2%[9.22 µM]	4%[10 µM]	.
CCOC(=O)c1ccc(N(CC(=O)NC2CCCC2)C(=O)CNC(=O)c2ccco2)cc1	-8%	-6%	4%	7%	12%[1.9 µM]	-85*
Nc1ncnc2c1ncn2[C@@H]1O[C@H](COP(=O)(O)OP(=O)(O)OC[C@H]2OC(O)[C@H](O)[C@@H]2O)[C@@H](O)[C@H]1O (stereo partly drawn)	-5%	.	6%	.	13%	.
O=C1c2sc3nc4ccccc4n3c2C(=O)N1c1ccccc1Cl	16µM*	14µM*	0%	-10%	-16%	20
COCCN1C(=O)/C(=C/c2cc3c(cc2Br)OCO3)NC1=S	0.2µM*	.	-13%	2%[9.22 µM]	6%[10 µM]	.
Cc1nnc(SCc2cc(=O)[nH]c(=S)[nH]2)s1	13µM*	.	6%	-3%[9.22 µM]	14%[10 µM]	.
CSC1=NC(C)(C)C=C(/C=C/c2ccc(Cl)cc2)N1	20µM*	.	24%	3%	-10%[10 µM]	.
Cc1nn(-c2nnc(NC3CCCCC3)nn2)c(C)c1Br	14µM*	16µM*	-27%	?	.	-9
CC1NC(C(=O)O)Cc2c1[nH]c1ccccc21 (stereo not drawn)	2%	.	-5%	.	-3%	.
CC(=O)Nc1ccc(S(=O)(=O)NCC2CCC(C(=O)NCc3ccccc3)CC2)cc1 (stereo not drawn)	-7%	.	1%	-8%	?	.
CCOC(=O)C(C(=O)OCC)N(Cc1cc(OC)ccc1OC)C(=O)C1CC(CO[Si](C)(C)C(C)(C)C)=CN1C(=O)OC(C)(C)C (stereo not drawn)	.	.	9%	.	.	.
O=C(NNC1CC(=O)N(c2ccc3c(c2)OCCO3)C1=O)c1ccccc1 (stereo not drawn)	5%	-16%	-10%	14%	14%	90
Fc1ccc2nc(N3CCOCC3)sc2c1	7%	.	10%	2%	-41%	.
O=C(O)c1ccccc1NS(=O)(=O)c1cccc2ccccc12	-7%	-4%	.	.	.	.
NCCC[C@@H](CC(=O)N[C@@H]1CCCC[C@H]1C(=O)N[C@H](CC(=O)N[C@@H](CCC(=O)O)CC(=O)O)Cc1ccccc1)NC(=O)C[C@H](Cc1c[nH]c2ccccc12)NC(=O)[C@@H]1CNCC[C@H]1N	-6%	-5%	-1%	.	-19%[1.9 µM]	.
CCCC(C)c1nnc(NC(=O)CN2C(=O)c3ccccc3C2=O)s1 (stereo not drawn)	28µM*	.	3%	6%	-8%	.
